Values joined by “and” are separate entries in the source; they are usually repeats but may differ in a detail not shown here. Identical values can stand only once. Inconclusive results are not listed. Active and inactive are the calls of the source. Unless noted, calls come from the whole dose curve; as a rule, active = well fitted inhibition curve with a large enough effect; inconclusive = small, poorly fitted or top-dose-only effect; inactive = flat fitted curve, though single readings scatter.
Columns and labels:
CP262 = test: qHTS profiling for inhibitors of Plasmodium falciparum proliferation (AID 504749);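 note: 0% = DMSO vehicle and full inhibition = artemisinin control; nearly all actives have a fitted effect of over 60% in size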; conditions: P. falciparum in erythrocytes, SYBR Green DNA, 72 h; series mostly up to 28.7 µM
How it was run: (§1)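 Readout was DNA-dye fluorescence from lysed cultures, ex 485/em 535 nm. Parasitized red cells had grown 72 h with compound; data scaled between 0.29 uM artemisinin and DMSO wells and corrected using vehicle-only plates.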

CP265 = test: as above; conditions: P. falciparum in erythrocytes, SYBR Green DNA, 72 h; series mostly up to 28.7 µM
How it was run: as §1

CP266 = test: as above; conditions: P. falciparum in erythrocytes, SYBR Green DNA, 72 h; series mostly up to 28.7 µM
How it was run: as §1

CP268 = test: as above; conditions: P. falciparum in erythrocytes, SYBR Green DNA, 72 h; series mostly up to 28.7 µM
How it was run: as §1

CP269 = test: as above; conditions: P. falciparum in erythrocytes, SYBR Green DNA, 72 h; series mostly up to 28.7 µM
How it was run: as §1

CP286 = test: as above; conditions: P. falciparum in erythrocytes, SYBR Green DNA, 72 h; series mostly up to 28.7 µM
How it was run: as §1

CP291 = test: as above; conditions: P. falciparum in erythrocytes, SYBR Green DNA, 72 h; series mostly up to 28.7 µM
How it was run: as §1

CP297 = test: as above; conditions: P. falciparum in erythrocytes, SYBR Green DNA, 72 h; series mostly up to 28.7 µM
How it was run: as §1

CP305 = test: as above; conditions: P. falciparum in erythrocytes, SYBR Green DNA, 72 h; series mostly up to 28.7 µM
How it was run: as §1

CP315 = test: as above; conditions: P. falciparum in erythrocytes, SYBR Green DNA, 72 h; series mostly up to 28.7 µM
How it was run: as §1

CP325 = test: as above; conditions: P. falciparum in erythrocytes, SYBR Green DNA, 72 h; series mostly up to 28.7 µM
How it was run: as §1

CP329 = test: as above; conditions: P. falciparum in erythrocytes, SYBR Green DNA, 72 h; series mostly up to 28.7 µM
How it was run: as §1

CP335 = test: as above; conditions: P. falciparum in erythrocytes, SYBR Green DNA, 72 h; series mostly up to 28.7 µM
How it was run: as §1

DFO2036 = test: as above; conditions: P. falciparum in erythrocytes, SYBR Green DNA, 72 h; series mostly up to 28.7 µM
How it was run: as §1

DIV14 = test: as above; conditions: P. falciparum in erythrocytes, SYBR Green DNA, 72 h; series mostly up to 28.7 µM
How it was run: as §1

DIV17 = test: as above; conditions: P. falciparum in erythrocytes, SYBR Green DNA, 72 h; series mostly up to 28.7 µM
How it was run: as §1

DIV30 = test: as above; conditions: P. falciparum in erythrocytes, SYBR Green DNA, 72 h; series mostly up to 28.7 µM
How it was run: as §1

Dd2 = test: as above; conditions: P. falciparum in erythrocytes, SYBR Green DNA, 72 h; series mostly up to 28.7 µM
How it was run: as §1

ECU = test: as above; conditions: P. falciparum in erythrocytes, SYBR Green DNA, 72 h; series mostly up to 28.7 µM
How it was run: as §1

FAB9 = test: as above; conditions: P. falciparum in erythrocytes, SYBR Green DNA, 72 h; series mostly up to 28.7 µM
How it was run: as §1

GB4 = test: as above; conditions: P. falciparum in erythrocytes, SYBR Green DNA, 72 h; series mostly up to 28.7 µM
How it was run: as §1

HB3 = test: as above; conditions: P. falciparum in erythrocytes, SYBR Green DNA, 72 h; series mostly up to 28.7 µM
How it was run: as §1

ICS = test: as above; conditions: P. falciparum in erythrocytes, SYBR Green DNA, 72 h; series mostly up to 28.7 µM
How it was run: as §1

JCK = test: as above; conditions: P. falciparum in erythrocytes, SYBR Green DNA, 72 h; series mostly up to 28.7 µM
How it was run: as §1

N140 = test: as above; conditions: P. falciparum in erythrocytes, SYBR Green DNA, 72 h; series mostly up to 28.7 µM
How it was run: as §1

P93_24 = test: as above; conditions: P. falciparum in erythrocytes, SYBR Green DNA, 72 h; series mostly up to 28.7 µM
How it was run: as §1

P94_40 = test: as above; conditions: P. falciparum in erythrocytes, SYBR Green DNA, 72 h; series mostly up to 28.7 µM
How it was run: as §1

PAD = test: as above; conditions: P. falciparum in erythrocytes, SYBR Green DNA, 72 h; series mostly up to 28.7 µM
How it was run: as §1

PC15 = test: as above; conditions: P. falciparum in erythrocytes, SYBR Green DNA, 72 h; series mostly up to 28.7 µM
How it was run: as §1

PC26 = test: as above; conditions: P. falciparum in erythrocytes, SYBR Green DNA, 72 h; series mostly up to 28.7 µM
How it was run: as §1

PC49 = test: as above; conditions: P. falciparum in erythrocytes, SYBR Green DNA, 72 h; series mostly up to 28.7 µM
How it was run: as §1

SC27B = test: as above; conditions: P. falciparum in erythrocytes, SYBR Green DNA, 72 h; series mostly up to 28.7 µM
How it was run: as §1

TAB109 = test: as above; conditions: P. falciparum in erythrocytes, SYBR Green DNA, 72 h; series mostly up to 28.7 µM
How it was run: as §1

TAB113 = test: as above; conditions: P. falciparum in erythrocytes, SYBR Green DNA, 72 h; series mostly up to 28.7 µM
How it was run: as §1

TAB165 = test: as above; conditions: P. falciparum in erythrocytes, SYBR Green DNA, 72 h; series mostly up to 28.7 µM
How it was run: as §1

[1] = target: Nuclear receptor subfamily 1 group I member 2 (Rattus norvegicus) (UniProt Q9R1A7); test: qHTS assay for small molecule activators of the rat pregnane X receptor (rPXR) signaling pathway (AID 651751; call rule not given here; note: 0% is about no effect); conditions: rPXR reporter cells, luciferase (One-Glo), 24 h
Nuclear receptor subfamily 1 group I member 2 (Rattus norvegicus), sequence (Q9R1A7 whole entry, looked up): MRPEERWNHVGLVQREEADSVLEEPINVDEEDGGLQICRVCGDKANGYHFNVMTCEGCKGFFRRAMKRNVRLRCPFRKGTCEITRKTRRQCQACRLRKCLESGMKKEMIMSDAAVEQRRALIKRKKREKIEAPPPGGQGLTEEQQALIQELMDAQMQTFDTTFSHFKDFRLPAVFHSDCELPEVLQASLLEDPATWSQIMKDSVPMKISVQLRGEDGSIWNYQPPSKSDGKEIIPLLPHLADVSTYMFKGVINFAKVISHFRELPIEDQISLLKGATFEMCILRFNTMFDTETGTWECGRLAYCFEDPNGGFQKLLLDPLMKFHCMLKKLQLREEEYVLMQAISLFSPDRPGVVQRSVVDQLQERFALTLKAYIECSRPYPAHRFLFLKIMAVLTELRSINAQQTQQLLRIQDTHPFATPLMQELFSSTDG

[2] = qHTS assay for small molecule activators of the human pregnane X receptor (PXR) signaling pathway (AID 720659; call rule not given here; note: 0% is about no effect)

CN1[C@H]2CC(OC(=O)[C@H](CO)c3ccccc3)C[C@H]1[C@H]1O[C@H]12 (some centres not stated)
inactive: Potency (CP262) | Potency (CP265) | Potency (CP266) | Potency (CP268) | Potency (CP269) | Potency (CP286) | Potency (CP291) | Potency (CP297) | Potency (CP305) | Potency (CP315) | Potency (CP325) | Potency (CP329) | Potency (CP335) | Potency (DFO2036) | Potency (DIV14) | Potency (DIV17) | Potency (DIV30) | Potency (Dd2) | Potency (ECU) | Potency (FAB9) | Potency (GB4) | Potency (HB3) | Potency (ICS) | Potency (JCK) | Potency (N140) | Potency (P93_24) | Potency (P94_40) | Potency (PAD) | Potency (PC15) | Potency (PC26) | Potency (PC49) | Potency (SC27B) | Potency (TAB109) | Potency (TAB113) | Potency (TAB165) | max response [1] -5.42% and 5.83% | outcome [2]

Reference: PubChem BioAssay (NCATS)
